# Screening results deposited in PubChem by National Center for Advancing Translational Sciences (NCATS).
# Rows were chosen to be rich in hits. Some 18% of all compounds tested hit in one or more screens of this group.
# DT40 TDP1 CPT – growth inhibition of DT40 Tdp1-/-;hTDP1 cells with camptothecin (screen for TDP1 inhibitors). chicken DT40 Tdp1-/-;hTDP1 cells + 20 nM CPT, ATP luminescence, 48 h. Potency, µM (top dose mostly 46.2 µM), inactives show at the top dose activity change, negative = growth inhibition, most hits filed as inhibitors. 12% of 420,000 active. AID 686979; further: nearly all actives have a fitted effect of over 55% in size
#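 Chicken DT40 Tdp1-/- cells stably complemented with human TDP1 were seeded at 400 cells/well in medium containing 20 nM camptothecin, exposed to pin-transferred compounds, and grown at 37 °C for at least 48 hr. Viability was read as ATP luminescence.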
# VDR inh – blocks the human vitamin D receptor; P11473; VDR-SRC2-3 peptide fluorescence polarization, 2 h; Potency, µM, for inactives: max response, negative = inhibition, actives largely listed as inhibitors; 0.93% of 400,000 active
#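 VDR–SRC2-3 interaction, FP format. Cmpds 23 nl via pintool, brief spin, 2 h ambient incubation.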
# PLK1 PBD block – PLK1 (human) polo-box domain binding inhibition | P53350 | Plk1 PBD binding of FITC phosphopeptide, fluorescence polarization | Potency, µM, for inactives: max response, negative = inhibition, hits mostly inhibitors | 2.8% of 360,000 active | AID 720504; further: series mostly up to about 57 µM; nearly all actives have a fitted effect of over 65% in size
# KAT2A inh – GCN5L2 (KAT2A) acetyltransferase inhibition. GCN5L2 HAT assay, ThioGlo1 CoA-SH fluorescence. Potency, µM (highest dose often 58.9 µM), without a hit: at the highest dose activity change, negative = inhibition, actives largely listed as inhibitors. 0.21% of 390,000 active. AID 504327
#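 ThioGlo1-coupled HAT assay: 20nM GCN5L2, 70uM acetyl-CoA, 75uM H3(1-25) peptide, pH 7.5. Fluorescence read at 340/540nm at start and after 20 min at room temperature.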
# TDP1 cell noCPT – qHTS for Inhibitors of human tyrosyl-DNA phosphodiesterase 1 (TDP1): qHTS in cells in absence of CPT; Potency, µM (doses to about 46.2 µM), for inactives: at the highest dose activity change, negative = growth inhibition, actives largely listed as inhibitors; 15% of 420,000 active; DT40 Tdp1-/- hTDP1 cells, no CPT, ATP luminescence, 48 h; further: nearly all actives have a fitted effect of over 55% in size
#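 A cellular qHTS used chicken DT40 cells lacking endogenous Tdp1 but carrying stably transfected human TDP1. Compounds were applied without camptothecin, and cell growth kinetics were judged by ATP-dependent luminescence after ≥48 hr.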
# TDP1 inh – inhibitors of human tyrosyl-DNA phosphodiesterase TDP1 | Q9NUW8 | Potency, µM (doses to about 130 µM), for the others: at the highest dose activity change, negative = inhibition, hits mostly inhibitors | recombinant TDP1, AlphaScreen DNA substrate cleavage | 0.28% of 350,000 active | AID 485290; further: nearly all actives have a fitted effect of over 40% in size
# Target sequence (Q9NUW8 whole entry, looked up): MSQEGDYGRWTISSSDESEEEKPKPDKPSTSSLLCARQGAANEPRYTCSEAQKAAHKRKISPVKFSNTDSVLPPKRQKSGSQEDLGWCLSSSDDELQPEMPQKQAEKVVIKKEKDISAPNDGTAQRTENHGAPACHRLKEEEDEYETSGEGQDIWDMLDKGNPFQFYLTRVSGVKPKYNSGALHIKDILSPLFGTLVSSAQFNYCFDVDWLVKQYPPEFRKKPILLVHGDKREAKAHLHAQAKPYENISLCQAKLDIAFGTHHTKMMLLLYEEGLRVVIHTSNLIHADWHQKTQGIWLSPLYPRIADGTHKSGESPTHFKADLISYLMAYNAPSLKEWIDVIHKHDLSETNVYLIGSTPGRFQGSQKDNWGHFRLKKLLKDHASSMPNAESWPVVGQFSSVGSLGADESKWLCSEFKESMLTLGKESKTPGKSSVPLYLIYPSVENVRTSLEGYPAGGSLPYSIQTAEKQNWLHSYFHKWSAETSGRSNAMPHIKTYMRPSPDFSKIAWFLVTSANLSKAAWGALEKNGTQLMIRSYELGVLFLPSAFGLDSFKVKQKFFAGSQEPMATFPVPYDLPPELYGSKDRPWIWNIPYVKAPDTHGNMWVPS
#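 Signal: AlphaScreen proximity between streptavidin donor and anti-FITC acceptor beads on intact substrate. Reaction: Tdp1 1 nM, substrate 15 nM final, 5 min RT after 15 min compound preincubation.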
# Numbers without * were called inactive; ? = inconclusive; . = no result given. The call rests on the fitted dose curve; in most records, active means well fitted curve in the direction sought with a large enough effect; inconclusive means small, poorly fitted or top-dose-only effect, or another doubt; inactive means no such curve, though single readings can be large; an effect the other way counts as inactive or inconclusive. On the % scale 0 is the no-effect control and ±100 the full control effect; potency means the concentration at half of the fitted maximal effect.
SMILES,DT40 TDP1 CPT,VDR inh,PLK1 PBD block,KAT2A inh,TDP1 cell noCPT,TDP1 inh
O=C(c1ccco1)N1CCN(C(=O)c2ccc(-c3cccc(C(F)(F)F)c3)o2)CC1,?,-19.6%,-8.1%,-2.2%,20.6µM*,.
O=C(Nc1cc(S(=O)(=O)N2CCOCC2)ccc1N1CCOCC1)c1cc2c(s1)CCC2,-0.8%,0.0%,-6.4%,-9.1%,23.1µM*,.
CN(C)CCNC(=O)c1cccc(NS(=O)(=O)c2ccc(Cl)c(Cl)c2)c1,-23.6%,26.3%,-21.5%,-2.5%,3.2%,2.7%
Clc1ccc(CN2C3=NCCN3c3ccccc32)cc1Cl,?,-5.0%,-8.2%,-2.2%,16.4µM*,3.9%
O=C1NC[C@H](Cc2ccccc2)N(C[C@@H]2CCCN2C[C@H](Cc2ccccc2)N2C[C@H](Cc3ccc(O)cc3)N(CCc3ccccc3)C(=O)C2=O)C1=O,?,.,-2.8%,.,?,.
Cc1ccc(NC(=O)c2cc3c([nH]c2=O)CC(C)(C)CC3=O)cc1,?,.,.,.,-24.0%,.
CCCN1CNc2c(c(=O)[nH]c(=S)n2CCc2ccc(Cl)cc2Cl)C1,?,-29.2%,.,.,12.6µM*,2.1%
CCSc1ccc(-c2cc(NC=O)c3ncc(-c4cc(OC)c(OC)c(OC)c4)n3c2)cc1,?,.,-15.8%,.,?,.
CCc1nc2ccc(C(=O)NCC3CCCCC3)cn2c1N(C)Cc1nccs1,16.4µM*,.,-2.5%,.,20.6µM*,.
CC1CCN(C(=O)c2ccc(NC3=C(Cl)C(=O)N(Cc4ccccc4)C3=O)cc2)CC1,18.4µM*,-1.6%,-1.4%,-5.0%,11.6µM*,3.2%
CC(C)(C)c1ccc2c(c1)OC(C(=O)N/N=C\c1ccncc1)CO2 (stereo not given),?,-2.5%,2.8%,0.7%,?,.
CC(=O)C[C@H]1c2cc(C(F)(F)F)ccc2S(=O)(=O)N1c1ccc(N(C)C)cc1,7.94µM*,-7.0%,-2.7%,.,14.6µM*,.
Cc1ccc(CNC(=O)CCc2ccc(S(=O)(=O)NC3CCCCC3)cc2)cc1,-29.4%,-22.7%,29.9µM*,-5.7%,?,-11.9%
CCNC(=O)C1(C)CCCN(C(=O)/C=C/c2ccccc2)C1 (stereo not given),2.6%,.,-9.6%,.,-0.9%,.
COC(=O)[C@]1(Cc2ccccc2)N[C@H](CN(C)C(C)=O)[C@@H]2C(=O)N(C)C(=O)[C@@H]21,1.2%,11.7%,1.7%,-6.7%,3.2%,1.0%
CC(Sc1ncccn1)C(=O)N1CCc2ccccc21 (stereo not given),0.2%,3.1%,-11.4%,-18.2%,-3.8%,0.0%
O=C(NCc1ccccc1)C(c1ccccc1)n1c(=O)c(-c2cc3ccccc3[nH]2)nc2ccccc21 (stereo not given),?,.,7.7%,.,20.6µM*,.
Cc1nc(-c2ccccc2)sc1-c1ccc(SCC(=O)Nc2ccc(F)cc2F)nn1,-27.7%,7.3%,.,-2.6%,?,2.6%
COc1cccc(/C=N/NC(=O)c2cc(-c3cccn3C)n[nH]2)c1O,5.8µM*,6.1%,-29.5%,-2.7%,6.51µM*,10.8%
CC1(C)S[C@@H]2[C@H](NC(=O)COc3ccccc3)C(=O)N2[C@@H]1C(=O)OCc1cccc2cccnc12,11.7%,.,.,.,-13.2%,.
COc1cc(C(=O)Nc2ccc(C)cn2)ccc1OCC(=O)N1CCOCC1,-0.9%,-3.6%,-1.3%,-5.9%,11.6%,0.0%
COc1ccccc1N(C1=NCCCS1)S(=O)(=O)c1ccc(C(C)(C)C)cc1,20.6µM*,-10.3%,-21.2%,0.1%,23.1µM*,-1.2%
CC(=O)c1cccc(-c2ccnc3c2CC(C(=O)NCc2ccncc2)O3)c1 (stereo not given),?,.,-12.8%,.,?,.
COC(=O)[C@]1(C)N[C@H](CN(C)C(=O)Nc2ccc(Cl)cc2)[C@@H]2C(=O)N(Cc3ccccc3)C(=O)[C@@H]21,?,-9.2%,-14.2%,-0.3%,?,3.2%
CCc1nc2ccc(C(=O)NCc3ccc4c(c3)OCO4)cn2c1N(CC)CCN(C)C,-0.1%,.,4.9%,.,-1.5%,.
SMILES,DT40 TDP1 CPT,VDR inh,PLK1 PBD block,KAT2A inh,TDP1 cell noCPT,TDP1 inh
CCOC(=O)c1sc(NC(=S)NC(=O)C2CCCC2)cc1C,?,-6.7%,-27.2%,-15.6%,16.4µM*,5.5%
COc1ccccc1Cc1c(-c2ccc(OC)c(OC)c2)nc2c3ccccc3ccn12,?,.,-1.5%,.,23.1µM*,.
Cc1cccc(N2CCN(C(=O)C3CCN(c4ncnc5c4nc4n5CCCCC4)CC3)CC2)c1C,18.4µM*,-16.0%,-2.1%,-11.2%,18.4µM*,4.2%
COc1ccc(NC(=O)CSCC(=O)N(C)CCOc2ccc(Cl)cc2)cc1,?,2.6%,1.3%,-0.7%,?,-3.5%
CC12CCC=CC1C(c1ccc3ccccc3c1)N(Cc1ccccc1)C2=O (stereo not given),.,?,.,.,.,10.9%
CCn1c2ccc(C)cc2c2nnc(NN)nc21,18.4µM*,-14.7%,1.2%,2.7%,9.2µM*,5.6%
COc1ccc(C(=O)NC(=S)Nc2ccc(N3CCCC3)cc2)cc1,-13.7%,-3.2%,-19.3%,1.5%,-19.3%,8.2%
Cc1cc([N+](=O)[O-])nn1CC(=O)N1c2ccccc2CC1C (stereo not given),?,-17.8%,3.7%,-0.8%,-29.9%,5.5%
Cc1cc(C)c(-c2csc(NC(=O)C3=COCCO3)n2)cc1C,23.1µM*,-10.4%,0.2%,-4.8%,20.6µM*,2.3%
COc1ccc(N2CCN(c3ccnc4cc(Cl)ccc34)CC2)cc1,?,-8.1%,-1.1%,-6.2%,18.4µM*,2.5%
COC(=O)[C@]1(Cc2ccccc2)N[C@H](c2ccc(-c3cccc(Cl)c3)cc2)[C@@H]2C(=O)N(C)C(=O)[C@@H]21,16.4µM*,-14.0%,-5.5%,-19.0%,?,-2.1%
N#CC1=C(Nc2ccccc2Cl)SC2(CCCC2)NC1=O,16.4µM*,.,?,.,18.4µM*,.
CCCCCCOc1ccc(OC(=O)c2ccncc2)cc1,13µM*,-15.1%,-1.3%,-7.8%,23.1µM*,2.4%
Cn1cc(CN2CCC(C(=O)NC(c3ccc(-c4ccccc4)cc3)c3cnccn3)CC2)c2ccccc21 (stereo not given),13µM*,.,-1.9%,.,16.4µM*,.
